Whole data set: some 33,000 sequences, median “e-score” near -0.053, cut for the highest 2% near 0.38. The list comes from a sample in which the highest values are over-represented; it also holds similar and randomly drawn sequences.
target: T1, SIX1 homeodomain (reference allele) (human, UniProt Q15475 108-198); experiment: universal protein binding microarray; Universal all-10-mer PBM (8x60K, AMADID 030236), 300 nM GST-tagged protein, Alexa Fluor 488 anti-GST; buffer, salt, pH and temperature not stated (as in Berger); high values mean tight binding; settings: protein: ivt; tags: N-terminal GST; dsDNA, one strand shown
T1 sequence: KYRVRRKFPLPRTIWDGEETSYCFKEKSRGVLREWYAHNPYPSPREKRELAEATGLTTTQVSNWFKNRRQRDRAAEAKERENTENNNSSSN
How it was run: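 GST-tagged homeodomains were made by in vitro transcription/translation and quantified by anti-GST western blot against a recombinant GST standard curve. They were applied in duplicate at 300 nM final concentration to universal 'all 10-mer' protein binding microarrays (8×60K format). Binding was quantified as 8-mer E-scores with the Universal PBM Analysis Suite.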

Sequence | binding signal
AAACGATC | 0.216 ± 0.065 E-score
GGATATTA | 0.355 ± 0.0417 E-score
CGTATCAG | 0.465 ± 0.00812 E-score
AGACACCT | 0.287 ± 0.0126 E-score
ACCTATCT | 0.195 ± 0.01 E-score
GAGATAGC | 0.161 ± 0.0517 E-score
CGTATTTA | 0.169 ± 0.0073 E-score
CCTACTCA | 0.161 ± 0.0165 E-score
ATAACATC | 0.165 ± 0.0558 E-score
GGCAATAC | 0.181 ± 0.00926 E-score
GACGTATC | 0.42 ± 0.0354 E-score
CACACCGC | 0.164 ± 0.108 E-score
AGGGATTG | 0.203 ± 0.0478 E-score
CTATCCCA | 0.257 ± 0.013 E-score
ACGATACA | 0.3689 ± 0.00151 E-score
ATCATGTG | 0.328 ± 0.0175 E-score
CCGTATGA | 0.217 ± 0.0235 E-score
ATATGCAG | 0.222 ± 0.0653 E-score
ATACAACG | 0.152 ± 0.0326 E-score
ATAATACC | 0.421 ± 0.0503 E-score
CGAGATCG | 0.207 ± 0.0304 E-score
CCCCGCCA | 0.161 ± 0.0538 E-score
AGTATCTC | 0.376 ± 0.0377 E-score
AACACCTG | 0.267 ± 0.00339 E-score
CCGATCAG | 0.24 ± 0.0341 E-score

Sequence | binding signal
GGGGACAC | 0.161 ± 0.0585 E-score
AATATCAG | 0.225 ± 0.129 E-score
GCTGTATA | 0.232 ± 0.0591 E-score
ACGGATAG | 0.344 ± 0.0201 E-score
GATAACCA | 0.213 ± 0.00941 E-score
ATCTTACC | 0.296 ± 0.0402 E-score
ATTATCTC | 0.203 ± 0.126 E-score
ATCAAGCG | 0.228 ± 0.0527 E-score
CCGCATCC | 0.159 ± 0.0829 E-score
CCGCATTA | 0.157 ± 0.0248 E-score
TATCGAAA | 0.345 ± 0.0543 E-score
GATTATGA | 0.205 ± 0.0352 E-score
AAGGATCG | 0.349 ± 0.00351 E-score
TCAGATCA | 0.243 ± 0.0928 E-score
CTATCGTA | 0.266 ± 0.0154 E-score
CCTATTGA | 0.187 ± 0.0453 E-score
GGTGTCTA | 0.35 ± 0.0308 E-score
GTATTCTA | 0.191 ± 0.00249 E-score
CCTATCAC | 0.387 ± 0.0097 E-score
CGGCTCGA | 0.15 ± 0.146 E-score
CCCGTGTC | 0.255 ± 0.0128 E-score
ATGGTATA | 0.336 ± 0.0339 E-score
AGGGGGTG | 0.186 ± 0.0209 E-score
GAATGATA | 0.412 ± 0.066 E-score
CGTATCAA | 0.466 ± 0.026 E-score

Sequence | binding signal
GATCTCGA | 0.221 ± 0.00099 E-score
AGATCGTA | 0.237 ± 0.00569 E-score
CGATCTTC | 0.288 ± 0.0189 E-score
ATCAGTCA | 0.2227 ± 0.00177 E-score
AACTGATC | 0.286 ± 0.0372 E-score
CCCGTATC | 0.469 ± 0.0109 E-score
ATCATGTA | 0.257 ± 0.0225 E-score
ACGGATCG | 0.354 ± 0.0265 E-score
TACCTCTA | 0.204 ± 0.0372 E-score
ATCTTGCA | 0.216 ± 0.0388 E-score
ATATACGC | 0.244 ± 0.0546 E-score
GTCTACAC | 0.152 ± 0.0214 E-score
GACATATC | 0.386 ± 0.0597 E-score
CCGGCGGA | 0.24 ± 0.0642 E-score
ACCATGTA | 0.197 ± 0.0756 E-score
AATGGTGT | 0.287 ± 0.00727 E-score
AGTGTATC | 0.43 ± 0.00296 E-score
ATCCCCGC | 0.326 ± 0.0778 E-score
CAGCTATA | 0.172 ± 0.0266 E-score
AGTATCGG | 0.4293 ± 0.0041 E-score
ATATAGGG | 0.229 ± 0.0134 E-score
CTAACACC | 0.213 ± 0.0035 E-score
ATATCTAG | 0.285 ± 0.0844 E-score
CATCTATC | 0.211 ± 0.0124 E-score
AGTGGTAT | 0.35 ± 0.0207 E-score

Sequence | binding signal
CATAACAC | 0.161 ± 0.0101 E-score
ATACGTAG | 0.276 ± 0.0521 E-score
GATACGCC | 0.4525 ± 0.00258 E-score
CGATCCGC | 0.418 ± 0.0398 E-score
GCGATCAC | 0.354 ± 0.0376 E-score
CATATCCA | 0.348 ± 0.0227 E-score
ACGATATA | 0.296 ± 0.0641 E-score
AATGATCC | 0.424 ± 0.011 E-score
GTGGTATA | 0.3 ± 0.0344 E-score
CGGATCTC | 0.342 ± 0.0442 E-score
AATACCCC | 0.4268 ± 0.000757 E-score
CGGAGATC | 0.322 ± 0.00475 E-score
AAACCCGG | 0.163 ± 0.0401 E-score
ATTATATG | 0.182 ± 0.0439 E-score
CGGATCAC | 0.463 ± 0.00697 E-score
ATATCAAA | 0.374 ± 0.0809 E-score
CCTGGATA | 0.313 ± 0.0384 E-score
ATCATCAG | 0.154 ± 0.0285 E-score
AGGCATAT | 0.308 ± 0.0386 E-score
CACAGATA | 0.205 ± 0.00976 E-score
TATAACAA | 0.2242 ± 0.00053 E-score
AATATCTC | 0.274 ± 0.0766 E-score
ATCCACTG | 0.152 ± 0.0476 E-score
CCACGATC | 0.195 ± 0.0938 E-score
AGAGATAG | 0.153 ± 0.0279 E-score

Sequence | binding signal
ATCTGGGC | 0.24 ± 0.0045 E-score
AATATTCC | 0.251 ± 0.0499 E-score
AGATAAAG | 0.183 ± 0.0397 E-score
GCTATCCC | 0.281 ± 0.0159 E-score
AGTATCTG | 0.317 ± 0.0419 E-score
AAAATGAT | 0.187 ± 0.101 E-score
TAATCTCA | 0.186 ± 0.0184 E-score
AAGATACG | 0.322 ± 0.0506 E-score
ATCCTTGG | 0.189 ± 0.0361 E-score
CCGGATCG | 0.417 ± 0.0468 E-score
TCGATACA | 0.348 ± 0.00588 E-score
ACACGATC | 0.266 ± 0.019 E-score
ACGGTGTA | 0.255 ± 0.00781 E-score
ATACGATG | 0.277 ± 0.0162 E-score
AGGATCAC | 0.435 ± 0.0114 E-score
GATCAAGA | 0.191 ± 0.0318 E-score
AAGGATCC | 0.35 ± 0.0205 E-score
TATCGCAA | 0.33 ± 0.0108 E-score
CGCGATCA | 0.272 ± 0.00455 E-score
GATATCCC | 0.487 ± 0.00837 E-score
GATCACAC | 0.351 ± 0.0284 E-score
ATGGTGTC | 0.435 ± 0.0115 E-score
ATATCCAC | 0.395 ± 0.0197 E-score
ATCACGCC | 0.26 ± 0.00476 E-score
ATATAGCC | 0.25 ± 0.032 E-score

Sequence | binding signal
AACACCAT | 0.173 ± 0.0172 E-score
CGCCGATA | 0.376 ± 0.0145 E-score
ACAGATAG | 0.208 ± 0.0152 E-score
GATACGCA | 0.4207 ± 0.00257 E-score
ATTTGATA | 0.397 ± 0.0881 E-score
ATGTGAGA | 0.165 ± 0.0625 E-score
AGATACCT | 0.42 ± 0.0259 E-score
GCGCGATA | 0.379 ± 0.0395 E-score
GATAATGC | 0.16 ± 0.00226 E-score
GATATTGA | 0.287 ± 0.088 E-score
ATAAATAT | 0.168 ± 0.1 E-score
AGGGGGTA | 0.294 ± 0.0383 E-score
CTCGTATA | 0.161 ± 0.055 E-score
CGATAATA | 0.328 ± 0.0401 E-score
ACTGATCC | 0.398 ± 0.007 E-score
ATCTGAAC | 0.179 ± 0.00772 E-score
ATCCCTTC | 0.303 ± 0.0125 E-score
GATCGCCC | 0.379 ± 0.00824 E-score
TGTATACA | 0.3188 ± 0.000346 E-score
GGACACCC | 0.372 ± 0.033 E-score
ATCTCATG | 0.197 ± 0.0118 E-score
CATGACAC | 0.35 ± 0.0169 E-score
AATCCGAC | 0.189 ± 0.00791 E-score
CTCGATGA | 0.165 ± 0.00668 E-score
CTTGACAC | 0.244 ± 0.0534 E-score

Sequence | binding signal
ATCTGCCA | 0.187 ± 0.0302 E-score
GTTAGATA | 0.248 ± 0.0413 E-score
AGATTAAT | 0.2 ± 0.0731 E-score
ATCCGAGC | 0.24 ± 0.00809 E-score
ATCCCTGA | 0.272 ± 0.0262 E-score
ATACCTGG | 0.27 ± 0.0557 E-score
GATCCCCA | 0.387 ± 0.046 E-score
ATGATAGG | 0.387 ± 0.0153 E-score
AACCATCT | 0.154 ± 0.0503 E-score
CTATCGAG | 0.157 ± 0.0365 E-score
CTCCGGTA | 0.244 ± 0.0299 E-score
AGTGAGAT | 0.306 ± 0.0146 E-score
CCGGATCC | 0.424 ± 0.034 E-score
ATGATCCC | 0.448 ± 0.0106 E-score
TATATACA | 0.284 ± 0.0122 E-score
ATATTATA | 0.333 ± 0.0863 E-score
GGGATACA | 0.383 ± 0.0303 E-score
CCCCTCTC | 0.161 ± 0.0741 E-score
ACCGATCT | 0.251 ± 0.0228 E-score
GGGGTGTA | 0.387 ± 0.00837 E-score
GCTACCCC | 0.158 ± 0.092 E-score
CGATCCAG | 0.212 ± 0.123 E-score

From paper PMC10668032, “Altered binding affinity of SIX1-Q177R correlates with enhanced WNT5A and WNT pathway effector expression in Wilms tumor”
